Many of the other results were omitted from the sample, so hits are more common in it than they were.
CHX counter: affects cycloheximide protein synthesis inhibition readout, counter-screen; max response, %; actives 12% (n = 300,000); cell reporter, cycloheximide protein synthesis inhibition counterscreen; in the data active = max response mostly above about 13%, no sharp cut-off; inactive = mostly below about 14%; note: read at 38.3 µM for the half of the compounds with a filed dose; 0% is about no effect
Lassa entry inh: blocks Lassa virus binding to or entry into cells; Lassa virus pseudotype entry inhibition, cell reporter; Potency, µM (titrated, usually from 37.9 µM), without a hit: at the top dose activity change, negative = inhibition, actives largely listed as inhibitors; actives 1.2% (n = 300,000); calls by dose curve; tested in HEK293 cells; note: potency is the fitted concentration of half-maximal effect; % is set by controls: 0 for no effect and ±100 for the full control effect; nearly all actives have a fitted effect of over 50% in size
AMA1 RON2 block: inhibitors of Plasmodium falciparum AMA1-RON2 interaction; AlphaScreen AMA1-biotinylated RON2 peptide binding; Potency, µM (highest dose often 58.2 µM), for the others: at the highest dose activity change, negative = inhibition, usual class: inhibitors; actives 0.2% (n = 360,000); active = well fitted inhibition curve with a large enough effect; inconclusive = small, poorly fitted or top-dose-only effect; inactive = no such curve, though single readings can be large or run the other way;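 note: potency is the fitted concentration of half-maximal effect; 0% = vehicle wells and -100% = peptide control; nearly all actives have a fitted effect of over 45% in size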
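AMA1 (3D7) with his tag at 25 nM final met compounds first, then biotinylated RON2 peptide at 25 nM; detection used donor plus acceptor beads, 10 µg/mL apiece, read by AlphaScreen after 30 min at room temperature.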
MARV entry inh: blocks Marburg virus binding to or entry into cells | Marburg virus pseudotyped entry inhibition, cell reporter | Potency, µM (series often up to 37.8 µM), for the others: top-dose activity change, negative = inhibition, usual class: inhibitors | actives 1.8% (n = 300,000) | AID 540276; calls by dose curve; tested in HEK293 cells; note: potency is the fitted concentration of half-maximal effect; % is set by controls: 0 for no effect and ±100 for the full control effect
Shiga toxin inh: Shiga toxin inhibition; Vero cells, Shiga toxin protein synthesis inhibition reporter; inhibition, % at 38.7 µM; actives 9.2% (n = 290,000); in the data active = inhibition mostly above about 28%, no sharp cut-off; inactive = mostly below about 43%; note: 0% is about no effect
* marks the source's active call; other numbers are inactive results; u = inconclusive; x = not tested or not shown; [ ] = remark or other dose.

SMILES	CHX counter	Lassa entry inh	AMA1 RON2 block	MARV entry inh	Shiga toxin inh
COC(=O)N1CCCc2cc(S(=O)(=O)NCc3ccccc3)ccc21	x	-23%[46.1 µM]	x	4%[46.1 µM]	x
Cc1ccc2c(c1)CCCN2C(=O)Nc1ccc2c(c1)OCO2	46*	2%	3%	3%[46.1 µM]	30*
CC(=O)N1c2ccc(S(=O)(=O)N3CCCCCC3)cc2CC1C(=O)NCc1cccc(C)c1 (centres undefined)	x	14%[46.1 µM]	x	x	x
O=C(Cc1ccccc1)Nc1ccc(-c2nnc(-c3ccco3)o2)cc1	17*	14%	5%	-13%[46.1 µM]	13
CCCCn1nnnc1C(c1cc2ccccc2o1)N1CCN(c2ncccc2C#N)CC1 (centres undefined)	x	x	1%	x	x
CCOc1ccc(-c2ccc(SC)nn2)cc1	-9	2.8µM*	-8%	1.3µM*	-17
Cc1ccc(CSc2nnc(C)c(=O)n2N)cc1	12*	0%	28%	u	5
COCCN1C(=O)c2cc(C(=O)Nc3cccc(F)c3)ccc2C1Nc1cccc(F)c1 (centres undefined)	-4	u	-1%	-23%	-12
NC(Cc1cc(O)c(O)cc1O)C(=O)O (centres undefined)	x	u	x	4µM*	x
CC(=O)c1ccc(OCCCC(=O)Nc2cc(S(=O)(=O)N3CCCCC3)ccc2C)cc1	x	2%	-8%	8%[46.1 µM]	x
CCCCNC(=O)C1(C)CCCCN1C(=O)c1oc2ccccc2c1C (centres undefined)	x	x	0%	x	x
Nn1c(Nc2ccccc2)nc2sc3c(c2c1=O)CCCC3	21*	26%	74%	-3%	43
COc1ccccc1Oc1ccc2c(c1)C(=O)N(c1cccc(O)c1)C2=O	28*	u	-9%	10%	38*
CCOc1ccc(CNC(=O)Cn2ncc3c(=O)oc4ccc(C)cc4c32)cc1	x	-2%[46.1 µM]	x	14%[46.1 µM]	x
CCOC(=O)c1nn(-c2ccc(Cl)cc2)c(C)cc1=O	-1	x	3%	x	-5
N/C(=N\OC(=O)CCCOc1ccccc1)c1ccccn1	26*	6%[46.1 µM]	-13%	2%[46.1 µM]	42*
CCOc1ccc(Nc2cc(C)nc(N3CCOCC3)n2)cc1	-5	0%	0%	-27%	-5
CC(C)(C)C(=O)NCc1ccc(C(=O)CSc2nnc3n2CCCCC3)s1	x	x	-8%	x	x
O=C(CNC(=O)c1ccco1)Nc1ccc2c(c1)OCCO2	x	u	4%	u	x
COc1ccc([C@H]2CC(=O)C[C@@H](CCn3cc(-c4nccn4C)nn3)O2)cc1	x	x	-10%	x	x
O=C(N/N=C/c1ccc2c(c1)OCO2)c1ccc2c(c1)OCO2	42*	-13%[46.1 µM]	5%	u	72*
O=C(COc1ccccc1)N=C1SC2CS(=O)(=O)CC2N1c1ccc(F)cc1F (centres undefined)	-4	x	10%	x	14
COC(=O)c1sccc1NC(=O)c1csc(C)c1	15	-13%	74%	u	-6
CCC(C)NC(=O)c1cc2cc3ccc(OC)cc3nc2o1 (centres undefined)	30*	-5%	14%	u	39*
Cc1ccc(-c2nc(-c3cccnc3)no2)cc1	48*	u	-25%	-9%[46.1 µM]	90*
SMILES	CHX counter	Lassa entry inh	AMA1 RON2 block	MARV entry inh	Shiga toxin inh
COCC(=O)Nc1ccc(C)c(Cl)c1	5	13%	18%	-3%	8
C/C(=N\NC(=O)COc1ccccc1-c1ccccc1)c1ccccn1	-2	5.6µM*	56%	4µM*	-4
Cc1c(C(=O)NCc2ccc3c(c2)OCCO3)sc(=O)n1Cc1cccc(C(F)(F)F)c1	x	x	-3%	x	x
CCCn1c(NC(=O)c2ccc(C)cc2)nc2ccccc21	17*	15%	44%	-27%	42*
C/C(=N\NC(=O)c1ccn[nH]1)c1cn(C)nc1C	44*	u	-27%	u	117*
Cc1ccccc1Cn1c(C)c(C(=O)NCC(C)C)sc1=O	x	x	-1%	x	x
CCCCN(CCCNC(=O)c1ccc2c(c1)NC(=O)CN2C)c1ccccc1	x	x	-20%	x	x
Cc1cc(C)cc(-n2c(SCC(=O)N3CCc4ccccc43)nc3c([nH]c4ccccc43)c2=O)c1	x	19%[46.1 µM]	x	x	x
COc1cc(/C=C2/SC(=O)NC2=O)ccc1OC(=O)c1ccco1	-3	18%	-8%	1%	-5
CCOC(=O)N/N=C/c1cc(C)n(-c2ccccc2)c1C	35*	-22%	17%	1%	71*
COc1ccc(N2C(=O)CS(=O)C(c3ccccc3)C2=O)cc1 (centres undefined)	-1	10%[46.1 µM]	-6%	-10%[46.1 µM]	14
O=C(N/N=C/c1ccc(-n2ccnc2)cc1)c1cccs1	45*	-23%[46.1 µM]	-2%	u	85*
COc1ccccc1N(O)C1CC(=O)N(c2ccc(Br)cc2)C1=O (centres undefined)	27*	-7%	4%	0%	42*
COc1ccc(CCNC(=O)CSc2nnc3ccccn23)cc1	-2	-21%	-15%	5%[46.1 µM]	-1
COc1cccc(NC(=O)COC(=O)c2nc3nccc(C)n3n2)c1	13*	5%	4%	-3%	22
CCOC(=O)c1c(C)[nH]c(C(=O)COC(=O)c2ccc(O)cc2)c1C	22*	u	-3%	5%[46.1 µM]	54*
CC(c1ccccc1)c1nnc(NC(=O)Nc2ccccc2F)s1 (centres undefined)	45*	x	-9%	x	72*
Cc1cc(O)ccc1-c1cccc2nccn12	x	x	-8%	x	x
Cc1ccc(O)c(NC(=S)NC(=O)/C=C/c2ccco2)c1	47*	u	27%	u	67*
COc1ccccc1N1CCN(C(=O)c2ccc(-c3ccccc3)cc2)CC1	20*	x	-14%	x	34
O=C(/C=C/c1ccccc1)c1ccccc1	45*	0%	12%	-4%	125*
Cn1cnc2cc(NS(=O)(=O)c3ccc(Br)cc3)ccc21	-3	4%	4%	u	-13
O=C(Nc1ccc2c(c1)OCCO2)c1cccs1	55*	-21%	12%	u	47*
COc1ccccc1C(=O)NNC(=O)c1cccc(C)c1	23*	5%	-3%	u	x
CC(=O)c1cccc(NC(=S)NC(=O)c2ccc(Br)cc2)c1	32*	-8%	18%	14%	32
CCOC(=O)C1CCN(CC(=O)Nc2c(C(=O)OC)[nH]c3cccc(Cl)c23)CC1	-4	2%	6%	-23%	-10
O=C(Nc1cnc2ccccc2c1)c1ccco1	33*	u	-7%	u	68*
Cc1nnc(Oc2ccccc2)c2ccccc12	24*	-16%	-7%	21%	47*
CC(=O)Nc1cccc(NC(=O)C(=O)c2cn(CC(=O)N3CCCCC3)c3ccccc23)c1	45*	u	16%	u	85*

Screens: PubChem, National Center for Advancing Translational Sciences (NCATS)
